Experimental findings from PubChem BioAssay (EPA / NIEHS) are described below.

A short description of assay [1]: APR_HepG2_CellCycleArrest_24hr: Apredica 24-hour HepG2 Assay for Cell Cycle Arrest (AID 2282905).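 Also: cell cycle arrest scored as ratio of 2N to 4N nuclear DNA content.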 To be noted: imaging, actives raise or lower the signal. In outline:
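Readout: Hoechst 33342 nuclear DNA content by high-content fluorescent imaging, six images/well, 20x. Human HepG2 liver cells, 24 hr compound exposure, 0.39–200 uM, final DMSO 0.5% v/v. Gain or loss fitted relative to DMSO baseline.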

Assay [2] in a line: APR_HepG2_NuclearSize_24hr: Apredica 24-hour HepG2 Assay for Nuclear Size (AID 2282907). The note with it: high-content imaging, actives raise or lower the signal. In outline: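 Read-out: nuclear diameter from Hoechst 33342 (2 ug/mL) imaging of fixed HepG2 cells, 20x, six fields/well. Compounds ran at 0.39–200 uM for 24 hr, 0.5% DMSO final. Gain or loss was fitted bidirectionally relative to the DMSO baseline.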

Assay [3] can be described thus: APR_HepG2_CellLoss_24hr: Apredica 24-hour HepG2 Assay for Cell Loss (AID 2282908).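 As to AC50: fit in both directions so a hit may be cell loss or gain.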 To be noted: high-content imaging. In short, it runs like this:
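Read-out: Hoechst 33342-stained nuclei counted by automated fluorescence imaging after formaldehyde fixation and Triton permeabilization. Ten concentrations, 0.39 to 200 uM, duplicate wells, 0.5% DMSO final. Gain or loss of signal fitted relative to DMSO baseline.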

The nature of assay [4]: APR_HepG2_MicrotubuleCSK_24hr: Apredica 24-hour HepG2 Assay for Microtubule CSK Stabilty (AID 2282909). To be noted: HepG2 microtubule cytoskeleton imaging, actives raise or lower the signal. In short, it runs like this: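 Read-out: alpha-tubulin immunofluorescence intensity by automated high-content imaging of fixed HepG2 cells after 24 h compound treatment. Ten concentrations, 0.39 to 200 uM, in duplicate; DMSO 0.5% v/v. Taxol positive control; DMSO-normalized bidirectional curve fitting.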

Assay [5] in a line: APR_HepG2_MitoticArrest_24hr: Apredica 24-hour HepG2 Assay for Mitotic Arrest (AID 2282910). To be noted: high-content imaging, actives raise or lower the signal. In short, it runs like this: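 HepG2, 24 hr dosing, 0.39–200 uM, 0.5% DMSO final. Formaldehyde-fixed, Triton-permeabilised, anti-phospho-histone H3 plus Hoechst. ArrayScan imaging at 20x; bidirectional fit vs DMSO baseline.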

A short description of assay [6]: APR_HepG2_MitoMembPot_24hr: Apredica 24-hour HepG2 Assay for Mitochondrial Membrane Potential (AID 2282911). The note with it: imaging, actives raise or lower the signal. In outline: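 Mitochondrial dye uptake (MitoTracker Red CMXRos, 250 nM, 30 min pre-fixation) in HepG2 after 24 hr compound exposure, 0.39–200 uM; ArrayScan images at 20x, activity fitted in both directions relative to DMSO.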

The nature of assay [7]: APR_HepG2_MitoMass_24hr: Apredica 24-hour HepG2 Assay for Mitochondrial Mass (AID 2282912). The note with it: high-content imaging, actives raise or lower the signal. In outline:
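HepG2, 24 hr dosing, 10 concentrations 0.39–200 uM in duplicate, DMSO 0.5% final. MitoTracker Red CMXRos 250 nM, 30 min pre-fix; 3.7% formaldehyde fix. Imaging-based fluorescence intensity; gain/loss fit vs DMSO baseline.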

Assay [8] is described as follows: APR_HepG2_p53Act_24hr: Apredica 24-hour HepG2 Assay for p53 Activation (AID 2282913).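 Also: p53 protein immunofluorescence averaged per cell in HepG2 with Hoechst nuclei.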 To be noted: high-content imaging, actives raise or lower the signal. In outline: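 Following 24 hr dosing of HepG2 at 0.39–200 uM, the cells undergo formaldehyde fixation, Triton permeabilization and multiplexed antibody labeling that includes p53 (Cy5). Signal from the imaging is referenced to DMSO solvent controls.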

Assay [9] is described as follows: APR_HepG2_CellCycleArrest_72hr: Apredica 72-hour HepG2 Assay for Cell Cycle Arrest (AID 2282914). To be noted: high-content imaging, actives raise or lower the signal. In outline: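 Using multiplexed high-content imaging, HepG2 nuclei stained with Hoechst 33342 (2 ug/mL) were analysed for DNA content after fixation and permeabilization. Treatment lasted 72 hr across 0.39–200 uM in duplicate with final DMSO 0.5% v/v; DMSO served as negative control.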

A short description of assay [10]: APR_HepG2_CellLoss_72hr: Apredica 72-hour HepG2 Assay for Cell Loss (AID 2282915). To be noted: high-content imaging. In short, it runs like this:
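HepG2 cells exposed 72 h to compound at 0.39–200 uM (10 concentrations, duplicate) in 0.5% DMSO. Fixed with 3.7% formaldehyde and Hoechst 33342-stained. Imaged at 20x; nuclear count gives cell number, fitted bidirectionally versus DMSO.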

Assay [11] is described as follows: APR_HepG2_P-H2AX_72hr: Apredica 72-hour HepG2 Assay for H2AX Phosphorylation (AID 2282916).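 Also: phospho-histone H2A.x immunostain intensity per cell marking DNA damage.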 The note with it: imaging, actives raise or lower the signal. In outline:
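Readout: phospho-H2A.x immunofluorescence (FITC secondary) plus Hoechst nuclear stain, high-content imaging at 20x, six fields/well. HepG2, 72 hr compound exposure, 0.39–200 uM, final DMSO 0.5% v/v. Gain or loss fitted relative to DMSO baseline.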

A short description of assay [12]: APR_HepG2_MitoMembPot_72hr: Apredica 72-hour HepG2 Assay for Mitochondrial Membrane Potential (AID 2282917). The note with it: imaging, actives raise or lower the signal. In outline:
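HepG2 cells dosed 72 hr with compound at 0.39–200 uM in duplicate, 0.5% v/v DMSO final. Mitochondria stained with 250 nM MitoTracker Red CMXRos for 30 min before formaldehyde fixation, imaged by high-content fluorescence; bidirectional fit versus DMSO.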

Assay [13] can be described thus: APR_HepG2_MitoticArrest_72hr: Apredica 72-hour HepG2 Assay for Mitotic Arrest (AID 2282918). To be noted: high-content imaging, actives raise or lower the signal. In outline:
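Using high-content imaging of fixed HepG2 cells, phospho-histone H3 signal was measured following a 72 hr incubation with ten-point compound dilutions up to 200 uM. DMSO served as the negative control and baseline for bidirectional curve fitting.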

The nature of assay [14]: APR_HepG2_MicrotubuleCSK_72hr: Apredica 72-hour HepG2 Assay for Microtubule CSK Stabilty (AID 2282919). The note with it: HepG2 microtubule cytoskeleton, high-content imaging, actives raise or lower the signal. In short, it runs like this: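 HepG2, 72 hr cmpd exposure, 0.39–200 uM (10 pts, duplicate), 0.5% DMSO. 3.7% formaldehyde fix, 0.5% Triton perm, anti-alpha-tubulin/Cy5 plus Hoechst. HCS fluorescence intensity; bidirectional fit vs DMSO baseline; taxol as positive control.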

A short description of assay [15]: APR_HepG2_P-H2AX_24hr: Apredica 24-hour HepG2 Assay for H2AX Phosphorylation (AID 2282920). To be noted: high-content imaging, actives raise or lower the signal. In short, it runs like this: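 Human HepG2 liver cells, treated 24 hr with test chemicals (0.39–200 uM, final DMSO 0.5% v/v), are fixed and co-stained for phospho-H2A.x and c-Jun with Hoechst. Imaged intensity is fitted in both directions against DMSO controls.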

Assay [16] in a line: APR_HepG2_StressKinase_72hr: Apredica 72-hour HepG2 Assay for Stress Kinase (AID 2282921). To be noted: HepG2 stress kinase (phospho-c-Jun) imaging, actives raise or lower the signal. In outline: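 Phospho-c-Jun immunofluorescence measured by high-content imaging at 20x, six fields per well; bidirectional curve fitting against DMSO as baseline. Dosing: 0.39–200 uM, 72 h, 0.5% DMSO final.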

The nature of assay [17]: APR_HepG2_StressKinase_24hr: Apredica 24-hour HepG2 Assay for Stress Kinase (AID 2282922). To be noted: HepG2 stress kinase (phospho-c-Jun) imaging, actives raise or lower the signal. In outline:
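Read-out: phospho-c-Jun immunofluorescence (Cy3 secondary) quantified by high-content imaging at 20x, nuclei defined by Hoechst 33342. Human HepG2 liver cells dosed 24 hr, 0.39–200 uM, DMSO 0.5% v/v; gain or loss of signal fitted relative to DMSO.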

A short description of assay [18]: APR_HepG2_p53Act_72hr: Apredica 72-hour HepG2 Assay for p53 Activation (AID 2282923).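 Also: average cellular p53 protein immunofluorescence intensity in HepG2 cells.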 The note with it: high-content imaging, actives raise or lower the signal. In short, it runs like this:
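Readout: p53 immunofluorescence quantified by automated high-content imaging at 20x, six fields per well, nuclei located via Hoechst. Dosing ran 72 hr over ten concentrations from 0.39 to 200 uM; bidirectional curve fitting against DMSO baseline.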

A short description of assay [19]: APR_HepG2_MitoMass_72hr: Apredica 72-hour HepG2 Assay for Mitochondrial Mass (AID 2282924).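 Also: MitoTracker Red CMXRos stain intensity per cell imaged as mitochondrial mass.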 To be noted: high-content imaging, actives raise or lower the signal. In short, it runs like this: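 Read-out: MitoTracker Red fluorescence intensity from automated imaging (20x, six fields per well) in human HepG2 liver cells. Dosing ran 72 hr, 0.39–200 uM, 0.5% DMSO; bidirectional curve fitting versus DMSO baseline.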

Assay [20] in a line: APR_HepG2_NuclearSize_72hr: Apredica 72-hour HepG2 Assay for Nuclear Size (AID 2282925). To be noted: high-content imaging, actives raise or lower the signal. In short, it runs like this:
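Read-out: nuclear diameter from Hoechst 33342 images (ArrayScan, 20x, six fields/well), via cell-cycle image analysis. HepG2 were dosed 0.39–200 uM for 72 hr in 0.5% DMSO. Bidirectional fit relative to DMSO.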

Activity calls are given as the source filed them. The calls were made as follows: active = hit-call score of the fitted dose curve at least 0.9, where 1 is the maximum; inactive = score below 0.9.

With `CCCCCCCCCCCCO`, the result in assay [1], in assay [2], in [3], in assay [4], in assay [5] and in assay [6] was inactive. In addition, the compound was called inactive in assay [7], in assay [8], in assay [9], in [10], in [11] and in assay [12]. Also, the compound was called inactive in assay [13], in assay [14], in assay [15], in assay [16], in assay [17] and in [18]. The result in assay [20] was inactive. For the same compound, the AC50 in assay [19] is 119 µM (active).

`NCc1cccc(C2CCN(C(=O)c3ccc(C#Cc4ccccc4F)o3)CC2)c1`: the compound was classed as inactive in assay [1], in assay [2], in [7], in [9], in [14] and in assay [17]. For the same compound, the compound was called inactive in assay [19]. Moreover, the AC50 in assay [3] was 17.7 µM (active); in assay [4], 61.3 µM (active); in assay [5], 18.6 µM (active); in [6], 18.4 µM (active); in assay [8], 16.4 µM (active); in [10], 15.5 µM (active). The AC50 in [11] is 17.7 µM (active); in assay [12], 98.3 µM (active); in assay [13], 17.2 µM (active); in [15], 18.6 µM (active); in [16], 14.3 µM (active); in [18], 11.4 µM (active). In addition, the AC50 in [20] was 107 µM (active).

Turning to `CCCCCCCCOC(=O)c1cc(O)c(O)c(O)c1`, the AC50 in assay [1] was 14.8 µM (active); in assay [3], 90 µM (active); in assay [4] it was 171 µM (active); in assay [5], 50.8 µM (active); in [6] it was 13.5 µM (active); in assay [8], 43.3 µM (active). The AC50 in [9] was 8.95 µM (active); in assay [10] it was 63.2 µM (active); in assay [11], 5.88 µM (active); in [13], 68.3 µM (active); in assay [15] it was 45.6 µM (active); in assay [17] it was 52.1 µM (active). In addition, the AC50 in [18] is 4.98 µM (active). Moreover, the result in assay [2], in assay [7], in assay [14], in assay [16], in assay [19] and in [20] was inactive.

For the compound `COc1cc(C(=O)NC2CCN(C)CC2)ccc1Nc1ncc2c(n1)N(C1CCCC1)CC(F)(F)C(=O)N2C`, the outcome in assay [1], in [2], in [3], in assay [4], in assay [5] and in assay [6] was inactive. In addition, the call in assay [7], in assay [8], in [9], in [10], in assay [11] and in assay [12] was inactive. Moreover, the compound was classed as inactive in assay [13], in assay [14], in [15], in [16], in assay [17] and in assay [18]. In addition, the outcome in assay [19] and in assay [20] was inactive.

For `CN1C(=O)CC[C@H]1c1cccnc1`, the result in [1], in [2], in assay [3], in assay [4], in assay [5] and in [6] was inactive. Also, the outcome in assay [7], in [8], in assay [9], in [10], in assay [11] and in assay [12] was inactive. The result in assay [13], in assay [14], in [15], in [16], in [17] and in assay [18] was inactive. In addition, the outcome in [19] and in assay [20] was inactive.

For the compound `O=C1O[C@H]([C@@H](O)CO)C(O)=C1O`, the outcome in assay [1], in assay [2], in [3], in assay [4], in [5] and in assay [6] was inactive. In addition, the compound was classed as inactive in assay [7], in assay [8], in [9], in assay [14], in assay [15] and in assay [16]. The call in assay [17] and in assay [19] was inactive. For the same compound, the AC50 in [10] was 16.1 µM (active); in assay [11], 11.2 µM (active); in assay [13], 7.73 µM (active); in assay [18], 10.5 µM (active); in [20], 11.1 µM (active).

For orientation: AC50 means the concentration at which the activity in the assay is half-maximal.
